High-throughput results deposited in PubChem by National Center for Advancing Translational Sciences (NCATS).
Compounds with a hit are over-represented: about 2.9% of the library has one in this group of screens.
SNCA expr inh – Primary qHTS assay for inhibitors of alpha-synuclein gene (SNCA) expression | hit rate 0.17% among 140,000 | HEK-293 SNCA-luciferase knock-in, luminescence, 24 h | Potency, µM (highest dose often 57.2 µM), for inactives: at the top dose activity change, negative = inhibition, actives largely listed as inhibitors;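 also: potency is read from the fitted curve at half-maximal effect; plate controls were DMSO cells for no effect and cell-free wells for full effect; nearly all actives have a fitted effect of over 45% in size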
KDM5B inh – Primary screen for KDM5B Histone Demethylases FDH-coupled qHTS | hit rate 2.6% among 220,000 | KDM5B demethylase, FDH-coupled NADH fluorescence (FDH is formaldehyde dehydrogenase) | Potency, µM (doses to about 57.7 µM), hits mostly inhibitors | Lysine-specific demethylase 5B (Homo sapiens), Q9UGL1; also: potency is read from the fitted curve at half-maximal effect; 0% is about no effect; nearly all actives have a fitted effect of over 70% in size
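qHTS format, multiple compound concentrations. Buffer 50 mM HEPES pH 7.5/0.01% Tween-20; 200 nM KDM5BΔAP final; 10 min compound preincubation; substrate-mix levels 12.5 µM peptide, 25 µM α-KG, 0.25 mM NAD⁺; 30 min RT; ΔRFU.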
IP6K1 inh – Primary qHTS assay for small molecule inhibitors of Inositol hexaphosphate kinase 1 (IP6K1). IP6K1 kinase, ADP-Glo luminescence, 2 h; hits give low values. activity change, % (series mostly up to about 58 µM). AID 1645851, 2021. hit rate 0.81% among 140,000; in the data active = activity change below about -25%; also: % is scaled to controls: 0 for no effect and ±100 for the full control effect
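ADP-Glo luminescence measures ADP made by human IP6K1 during a 2 h RT reaction with ATP/IP6 (mix at 1.3 mM/130 uM); top library doses 57.5 and 19.1 uM final.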
SNCA viab count – GF-AFC viability counterscreen for inhibitors of alpha-synuclein gene (SNCA) expression; hit rate 0.12% among 150,000; Potency, µM (series often up to 57.1 µM), inactives show at the highest dose activity change, negative = cytotoxicity, usual class: cytotoxic; HEK-293-SNCA-luc viability, GF-AFC fluorescence, 24 h; AID 1671193, 2021;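 also: potency is read from the fitted curve at half-maximal effect; 0% = DMSO-treated cells and -100% = medium-only wells without cells; nearly all actives have a fitted effect of over 30% in size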
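HEK-293-SNCA-luc cells (1500/well) plated 24 h, then exposed 24 h to a dilution series; GF-AFC added 30 min at 37C, fluorescence 405/540 nm; normalised to medium-only and DMSO wells, Hill fit.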
* hit, by the source's call; i = inactive; ? = inconclusive; nt = no result shown; [ ] = remark or other dose. Unless noted, calls follow the shape of the dose curve; as a rule, active = well fitted curve in the direction sought with a large enough effect; inconclusive = small, poorly fitted or top-dose-only effect, or another doubt; inactive = no such curve, though single readings can be large; an effect the other way counts as inactive or inconclusive.

SMILES	SNCA expr inh	KDM5B inh	IP6K1 inh	SNCA viab count
O=C(c1cc(-c2ccccc2F)cc2c1OCCN2Cc1cccnc1)N1CCC1	-2%[87.6 µM]	?	-4	-15%[87.6 µM]
CN1CCC2(C1)CN(CC1CCOCC1)c1ccc(C(=O)NCCCO)cc12 (centres undefined)	16%[87.6 µM]	35µM*	-17	2%[87.6 µM]
O=C(NC1CCC1)c1ccc2c(c1)C1(CCN(CC3CC3)C1)CN2Cc1ccccc1 (centres undefined)	-12%[87.6 µM]	40µM*	-6	-22%[87.6 µM]
O=C(NCC1CCCO1)c1cc(-c2ccccc2F)cc2c1OCCN2Cc1cccnc1 (centres undefined)	-13%	20µM*	-15	-22%
C#CCn1c(=O)n(-c2cccc(Cl)c2C)c(=O)c2c3c(sc21)CN(C(C)=O)CC3	4µM*	i	6	-25%
COc1ccc(Nc2ccc3c(n2)CN(Cc2ccccc2C)C(=O)CO3)cc1	-12%[87.6 µM]	35µM*	-12	?
CCCC(=O)NC(C)C(=O)N1CCN(c2ccccn2)CC1 (centres undefined)	-8%	25µM*	7	13%
Cc1ccccc1Cn1c(=O)n(Cc2ccc3c(c2)OCO3)c(=O)c2oc3ccccc3c21	4%	i	-10	-2%
COCc1ccccc1-c1nccc2c(=O)cc(-c3cnn(C)c3)oc12	0%[87.6 µM]	35µM*	-22	10%[87.6 µM]
Cc1noc(C)c1-c1cc2cc(CO)oc2c(-c2cccc(OC(C)C)c2)n1	0%[87.6 µM]	25µM*	-17	-13%[87.6 µM]
O=C(Cc1ccc(F)cc1)N1CCCC(c2nn(-c3ccccc3)c(=O)[nH]2)C1 (centres undefined)	-5%	i	15	0%
O=C(c1cc(Br)cn2ccnc12)N1CCN(c2ncccn2)CC1	20%	?	-6	-6%
Cc1ccc(OCCC2CCN(C(=O)c3ccsc3)C2)cc1 (centres undefined)	8%	i	23	2%
Cc1ccc(CN2CCc3nc(C(=O)Nc4ccc(Cl)cc4)oc3CC2)cc1	-17%[87.6 µM]	35µM*	-6	-4%[87.6 µM]
COc1ccc2cc(C(=O)N3CCC4(CC3)CC(C(=O)N3CCOCC3)N(C)C4)[nH]c2c1 (centres undefined)	8%	25µM*	-6	-1%
CNC(=O)c1cc(C2CC2)nc2c1c(C1CCCN1C(=O)COC)nn2C (centres undefined)	nt	nt	-10	nt
CC(C)S(=O)(=O)N1CCC(Nc2cccnc2)C1 (centres undefined)	-1%	8.9µM*	10	-7%
O=C(Nc1ccccn1)c1cnc2ccccc2n1	nt	i	nt	nt
O=C(c1nnc(CNCc2cccc(F)c2)n1-c1cccnc1)N1CCC[C@@H]1C(c1ccccc1)c1ccccc1	-11%	i	1	1%
COc1ccc(-c2noc(C3CC(=O)N(c4ccccc4)C3)n2)c(OC)c1 (centres undefined)	70%	i	-10	-6%
CC(C)c1ccc(CCNC(=O)/C=C/c2cccs2)cc1	nt	i	nt	nt
O=C(O)c1cc2cn(C3CC3)cc2s1	-23%	25µM*	-13	0%
CC1(C)C(=O)N(c2ccccc2)C(=O)c2ccccc21	nt	i	nt	nt
CC#CCn1cc2c3c(cccc31)[C@H](CC(C)C)N[C@H](C(=O)N1CCN(CCOC)CC1)C2	15%	28µM*	0	-22%
O=C1Nc2ccc(-c3ccccc3F)cc2C(=O)N2CCN(C(=O)c3ccccc3)C[C@H]12	?	40µM*	0	2%[87.6 µM]
SMILES	SNCA expr inh	KDM5B inh	IP6K1 inh	SNCA viab count
COc1ccc2c(c1)C(C[C@H]1CN(C(=O)C(C)(C)C)CC[C@H]1CC(=O)O)=NCC2	-35%[87.6 µM]	35µM*	11	4%[87.6 µM]
COc1ccc(CC(=O)NC(C)C(=O)N2CCN(c3ccccn3)CC2)cc1Cl (centres undefined)	-7%	?	0	6%
Cc1cc(C)c(CNC(=O)c2cc(-c3ccccc3)cc3c2OCCN3C(C)C)c(=O)[nH]1	?	35µM*	-15	?
Cc1ccc2c(n1)N(C)[C@H](CO)CCN(CC1CCCCC1)C2	10%[87.6 µM]	35µM*	-1	6%[87.6 µM]
CC(C)CCNc1nc2c(-c3ccccc3)nnn2c2ccccc12	32%	i	17	5%
CCc1noc(-c2cccn3c(CNC(=O)c4ccc(F)cc4)nnc23)n1	-22%	25µM*	11	-1%
C=CCCC(CN1CCCOCC1)Oc1ccc2cccc(OC)c2n1 (centres undefined)	-4%	32µM*	0	-11%
CN1CCN(c2cc(=O)c3ccnc(-c4ccc(CO)cc4)c3o2)CC1	1%[87.6 µM]	35µM*	-15	2%[87.6 µM]
CN(C(=O)c1ccc(-c2nnc3ccc(NC(=O)C4CCC4)cn23)cc1)C1CCCCC1	0%	?	8	-8%
COc1cc(F)ccc1-c1cc(C(=O)NCCc2cnc[nH]2)c2c(c1)N(C)CCO2	4%[87.6 µM]	40µM*	-18	-24%[87.6 µM]
CCc1nc2ccc(C(=O)NCc3cccc(Br)c3)cc2nc1CC	61%	?	10	?
O=C(NC1CCN(c2nccc(Nc3ccccc3F)n2)CC1)C1CC1	-29%	nt	10	5%[12.5 µM]
COc1ccc(F)cc1Nc1cnc2ccc(N(C)Cc3cccnc3)nn12	?	32µM*	-21	?
N#Cc1cccc(-c2ccnc(N[C@H]3CO[C@H]4[C@@H]3OC[C@@H]4NC(=O)N3CCOCC3)n2)c1	-17%	32µM*	-6	8%
CNC(=O)Cn1nc(C(=O)N2CCC3(CC2)[C@H](O)C[C@@H]3O)cc1C	5%	i	9	-4%
CN1C[C@H](C(=O)N2CCN(c3ccccn3)CC2)C[C@H]1c1cccc(C(F)(F)F)c1	-1%[87.6 µM]	40µM*	13	-17%[87.6 µM]
CC(C)NC(=O)N1CCC(N2CCN(Cc3ccc(F)cc3)C(=O)C2=O)CC1	18%	i	10	-11%
CN1CC(=O)N(C2CCCNC2)Cc2c(NCCOc3ccccc3)ncnc21 (centres undefined)	-3%	45µM*	-5	9%
COC(=O)[C@]12CCC(C)(C)C[C@@H]1[C@@H]1C(=O)C=C3[C@@]4(C)C=C(C#N)C(=O)C(C)(C)[C@@H]4CC[C@@]3(C)[C@]1(C)CC2	8.6µM*	nt	nt	14µM*
Cc1cc(C)n2nc(C)c(C(=O)N3CCCC(c4cccc(C(=O)O)c4)C3)c2n1 (centres undefined)	-13%	32µM*	-9	-4%
Cc1cccc(CNC(=O)c2ccc(-c3nnc4ccc(NC(=O)C5CCC5)cn34)cc2)c1	?	28µM*	-5	-26%
